Experimental findings from PubChem BioAssay (EPA / NIEHS) are described below.

Several values for one entry are separate records, joined by “and”; a condition that tells them apart may be missing. Equal entries are not always repeated. Inconclusive results are not listed. Activity calls are given as the source filed them. Rule for the calls: active = hit-call score of the fitted dose curve at least 0.9, where 1 is the maximum; inconclusive = response in the unintended direction; inactive = score below 0.9.

For the first assay, the target named is rat Glutamate, MK-801 Agonist Site (GluNMDA_MK801), Grin1 (gene 24408) (UniProt P35439). The experiment in a line: NVS_LGIC_rGluNMDA_MK801_Agonist: NovaScreen (NVS) Ligand-Gated Ion Channel Assay for rat Glutamate, MK-801 Agonist Site (GluNMDA_MK801) (AID 2283340). The method in brief: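 Rat forebrain membrane preparation; MK-801-site radioligand binding read by filtration and scintillation after 1.5 h. Single-point 25 uM duplicate screen, followed by singleton concentration series to 50 uM max; DMSO baseline.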
As to `C=CCOC(Cn1ccnc1)c1ccc(Cl)cc1Cl` (stereo not drawn), the compound was called inactive. One may read the AC50 as the midpoint of the concentration-response curve, whichever way the signal moves. As to `S=C(S)NCCNC(=S)S.[Mn+2].[S-]C([S-])=NCCN=C([S-])[S-].[Zn+2]`, the AC50 was 17.3 µM (active) and 25 µM (active). `S=C([S-])NCCNC(=S)[S-].[Mn+2]`: the compound was called inactive.

The next assay relates to guinea pig Histamine Receptor (H2), gene 100729734. The experiment in a line: NVS_GPCR_gH2: NovaScreen (NVS) G Protein-Coupled Receptor Assay for guinea pig Histamine Receptor (H2) (AID 2283342). The procedure, abridged:
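Guinea pig striatal membrane preparation with specific radioligand; bound counts measured by filtration and scintillation 1 h post-dosing, DMSO as baseline. Chemicals passing a 25 uM duplicate screen were titrated to a 50 uM maximum.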
With `COC(=O)c1ccccc1C(=O)O`, the outcome was inactive. As for `C=CCOC(Cn1ccnc1)c1ccc(Cl)cc1Cl` (stereo not drawn), the concentration at half-maximal activity (AC50) is 6.78 µM (active).

On to `C[C@]12CC[C@@H]3c4ccc(O)cc4C[C@@H](CCCCCCCCCS(=O)CCCC(F)(F)C(F)(F)F)[C@H]3[C@@H]1CC[C@@H]2O` (stereo partly drawn), for which the outcome was inactive.

The test system of a further assay is NCBI gene 100848466. Kind of assay: NVS_NR_bPR: NovaScreen (NVS) Nuclear Receptor Binding Assay for bovine Progextron Receptor (PR) (AID 2283343).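 For AC50: actives lower bound radioligand signal below DMSO meaning displacement of the label.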 The method in brief: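 Scintillation counts of bound radioligand were read 18 hours after chemical addition to membranes extracted from bovine uterus. Displacement was scored as loss of signal relative to DMSO controls. Screening began at 25 uM in duplicate.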
For the compound `CC(C)(c1ccc(O)cc1)c1ccc(O)cc1`, the AC50 is 10.3 µM (active) and 19.7 µM (active) and 14.7 µM (active).

For `CCCCC(CC)CN1C(=O)C2C3C=CC(C3)C2C1=O` (stereo not drawn), the compound was called inactive. On to `CC(C)CCCCCCc1ccc(O)cc1`, for which the compound was called inactive. Still for that read-out and setting: for `CCCCOCCOCCOCc1cc2c(cc1CCC)OCO2` the value was “inactive”. For the compound `C[C@]12C[C@H](O)[C@H]3[C@@H](CCC4=CC(=O)CC[C@@]43C)[C@@H]1CC[C@@H]2C(=O)CO`, the concentration at half-maximal activity (AC50) is 875 nM (active). `C=CCOC(Cn1ccnc1)c1ccc(Cl)cc1Cl` (stereo not drawn): the half-maximal activity concentration (AC50) was 13000 nM (active). Take `CC(=O)[C@H]1CC[C@H]2[C@@H]3CCC4=CC(=O)CC[C@]4(C)[C@H]3CC[C@]12C`: the AC50 is 2.29 nM (active). In the case of `N#CSCSc1nc2ccccc2s1`, the outcome was inactive. Consider `c1ccc(Nc2ccccc2)cc1`, for which the outcome was inactive. `CC1(C)C(C=C(Cl)Cl)C1C(=O)OCc1cccc(Oc2ccccc2)c1` (stereo not drawn): the result was inactive. Still for that read-out and setting: for `CCNc1nc(N)nc(Cl)n1` the value was “inactive”; for `CCCN(CCC)C(=O)SCC`, “inactive”.
